Experimental data as given in ChEMBL document CHEMBL3433997, “St. Jude Leishmania screening dataset” (2016).

Key:
Format in all cases: functional
[1] = target: Solute carrier family 2, facilitated glucose transporter member 1 (Homo sapiens) (UniProt P11166); assay: ST_JUDE_LEISH: Cytotoxicity at 2uM final concentration against transgenic Leishmania Mexicana promastigotes LmGLUT1 that are glucose transport deficient and complemented with the human glucose transporter GLUT1. Activity is measured by DNA content using SYBR green in vitro
Chain of Solute carrier family 2, facilitated glucose transporter member 1 (Homo sapiens) (P11166 whole entry): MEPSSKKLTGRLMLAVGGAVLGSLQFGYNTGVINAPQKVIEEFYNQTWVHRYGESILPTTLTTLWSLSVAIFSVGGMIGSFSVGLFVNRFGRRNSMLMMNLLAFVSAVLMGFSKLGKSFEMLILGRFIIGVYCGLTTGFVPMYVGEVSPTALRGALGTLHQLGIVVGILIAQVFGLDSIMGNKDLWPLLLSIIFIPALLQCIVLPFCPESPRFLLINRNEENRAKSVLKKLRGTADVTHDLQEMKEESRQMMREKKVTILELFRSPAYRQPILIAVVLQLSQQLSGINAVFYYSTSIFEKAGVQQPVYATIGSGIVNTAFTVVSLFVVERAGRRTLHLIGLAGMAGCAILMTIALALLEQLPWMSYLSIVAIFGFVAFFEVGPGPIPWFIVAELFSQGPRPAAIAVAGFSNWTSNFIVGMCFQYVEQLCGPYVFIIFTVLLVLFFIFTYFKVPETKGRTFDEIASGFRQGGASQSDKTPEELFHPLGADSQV

[2] = target: Hexose transporter 1 (Plasmodium falciparum) (UniProt O97467); assay: ST_JUDE_LEISH: Cytotoxicity at 2uM final concentration against transgenic Leishmania Mexicana promastigotes LmPfHT that are glucose transport deficient and complemented with the Plasmodium falciparum hexose transporter. Activity is measured by DNA content using SYBR green in vitro
[3] = target: Glucose transporter (Leishmania mexicana) (UniProt O61059); assay: ST_JUDE_LEISH: Cytotoxicity at 2uM final concentration against transgenic Leishmania Mexicana promastigotes LmGT2 that are glucose transport deficient and complemented with the L. Mexicana glucose transporter 2. Activity is measured by DNA content using SYBR green in vitro

Compound | inhibition [1] | inhibition [2] | inhibition [3]
O=C(Nc1cccc(N2CCC(NCCCn3ccnc3)CC2)c1)c1cccc(C(F)(F)F)c1 | 0.98% | -0.71% | 3.8%
FC(F)(F)c1cc(Nc2ccc(Oc3ccccc3)cc2)c2cc(-c3ccncc3)ccc2n1 | -0.25% | 0.41% | -0.05%
COc1cccc2c(N/N=C/c3ccccc3[N+](=O)[O-])cc(C)nc12 | 0.15% | 0.03% | 0.39%
Cc1ccc(C(NC(=O)c2ccccc2)c2ccc3cccnc3c2O)cc1 (stereo not drawn) | 4.29% | 6.5% | -0.04%
O=C(NCc1ccc(C(F)(F)F)cc1)c1cccc(-c2nnc(-c3cccc(-c4cncnc4)c3)o2)c1 | 9.91% | 4.62% | 4.68%
CC(=O)N(Cc1ccc(CC(C)NCCc2cccc(Cl)c2)cc1)Cc1ccc(CC(C)NCCc2cccc(Cl)c2)cc1 (stereo not drawn) | 83.6% | 72.7% | 99.7%
Oc1ccccc1CCNC1CCc2ccccc2C1 (stereo not drawn) | 4.4% | 5.27% | 6.05%
Cc1ccccc1C1CCN(C2CCC(NC(=O)c3cc(-c4ccc(Cl)cc4)cs3)CC2)CC1 (stereo not drawn) | 2.23% | 3.13% | -2.52%
CC(C)Cn1c(Sc2ccc(C#N)c([N+](=O)[O-])c2)nnc1-c1ccccc1 | 6.46% | 6.58% | 3.76%
N=C(Nc1ccccc1)Nc1cccc(Cc2ccc([N+](=O)[O-])cc2)n1 | 5.43% | 3.98% | 0.1%
CCOc1ccc(C2CCN(CCN3CCC(NC(=O)c4ccc(-c5ccc(C(F)(F)F)cc5)cc4)CC3)CC2)c(OCC2CC2)c1 | 3.99% | 3% | 2.81%
CC(C)COc1ccc(Cl)cc1Cc1ccc(-c2nc3cc(N4CCN(C)CC4)ccc3[nH]2)o1 | 4.56% | 1.63% | 2.01%
COc1ccc(O)c(C(=O)c2cc(C#N)c(=O)n(-c3ccc(Oc4ccccc4)cc3)c2)c1 | 10.2% | 8.65% | 9.41%
CCCC(CNCc1ccccc1)CNc1cc(=O)c2ccccc2[nH]1 (stereo not drawn) | -0.08% | -3.44% | -0.73%
Cc1ccccc1C1CCN(C2CCC(NC(=O)/C=C/c3cccc(Cl)c3)CC2)CC1 (stereo not drawn) | -2.09% | -2.1% | -3.2%
CCCCCN1CCC(NC(=O)c2ccc(C(=O)Nc3ccc(C(C)C)cc3)cc2)C1 (stereo not drawn) | 1.74% | 1.41% | 1.46%
N#Cc1ccc2c(c1)CCN(CCC1CCC(NC(=O)/C=C/c3cccc4ccccc34)CC1)CC2 (stereo not drawn) | 4.36% | 9.02% | 2.63%
CN1CCN(c2ccnc3ccc(NC(=O)Nc4ccc5c(c4)CCC5=O)cc23)CC1 | 3.7% | 2.43% | 5.45%
C=CCOC(=O)O[C@@H]1[C@@H](OC(=O)OCC=C)[C@@H](OC)O[C@H](COC(c2ccccc2)(c2ccccc2)c2ccccc2)[C@H]1OC(=O)OCC=C | 4.46% | 3.53% | 4.42%
OC(CNc1ccnc(Nc2cccc(Cl)c2)n1)c1ccc(C(F)(F)F)cc1 (stereo not drawn) | 9.21% | 7.14% | 5.22%
C=CCOc1ccccc1CNCC(O)c1cc(Br)cs1 (stereo not drawn) | 1.55% | 2.37% | 2.43%
O=C(Nc1ccc2c(c1)CCNCC2)Nc1ccc2ccccc2c1 | 11.1% | 8.46% | 9.36%
CC(C)CCNC(=N)c1ccc(OCCCCCOc2ccc(C(=N)NCCC(C)C)cc2)cc1 | 12.4% | 12.5% | 8.15%
CC(NC(C)c1cccc(Cl)c1)C(=O)Nc1cc(C(F)(F)F)ccc1N1CCOCC1 (stereo not drawn) | 0.88% | 0.48% | -9.9%

Compound | inhibition [1] | inhibition [2] | inhibition [3]
CC(=O)Nc1ccc(C#Cc2ccc(-c3c(C)[nH]c(C)c(Cl)c3=O)cc2)cc1 | 1.3% | 0.64% | 1.24%
O=C(Cc1ccccc1)NC(c1ccccc1)c1ccc2cccnc2c1O (stereo not drawn) | 2.31% | 0.51% | -1.17%
COc1ccc(CNCc2ccsc2)cc1-c1ccc(S(=O)(=O)NCCN2CCCC2)s1 | 8.12% | 8.67% | 5.77%
CC(CON1C(N)=NC(N)=NC1(C)C)Cc1ccc(Cl)cc1Cl (stereo not drawn) | -0.6% | -1.29% | -0.29%
Cc1ccc(NC(=O)NCCCCCN2CCC(c3c[nH]c4ccccc34)CC2)cc1I | 3.96% | 3.64% | 3.15%
COC1CCC(C(=O)Nc2ccc(-c3cccc(-c4nc5cccc(C)c5[nH]4)c3)cc2)CC1 (stereo not drawn) | 6.31% | 4.3% | 3.5%
COc1ccc2nc(C)cc(NCc3ccc4ccccc4c3)c2c1 | 12.8% | 9.9% | 5.11%
CCOC(=O)c1ccc(NC(=O)N[C@H]2CCN(CCCCCNC(=O)/C=C/c3ccc(Cl)c(Cl)c3)C2)cc1 | 4.4% | 2.51% | 5.84%
C=CCN(C(=O)c1ccc(Cl)c([N+](=O)[O-])c1)c1nc(-c2ccccc2)cs1 | 10.6% | 9.45% | 7.89%
Cc1ccc(O)cc1Nc1c(C(N)=O)cnc2ccc(-c3cncs3)cc12 | -2.06% | -0.39% | -1.28%
CN1CCCCC1CCc1cc(C(=O)Nc2ccc(-c3ccc(O)cc3)cc2)ccc1O (stereo not drawn) | 1.7% | 1.76% | -0.5%
Cc1ccc(C(=O)Nc2ccc(OC3CCN(CCC(C)C)C3)c(Cl)c2)cc1 (stereo not drawn) | 3.79% | 4.8% | 3.43%
CN(C)CCCNc1ncnc2c1[nH]c1ccc(Br)cc12 | 1.44% | 2.41% | 1.04%
O=C(Nc1cccc(CN2CCCN(Cc3ccc(O)cc3)CC2)c1)c1cc2ccccc2o1 | -0.45% | 2.02% | 1.62%
N=C(/N=C(/NCCCCCCN/C(=N\C(=N)Nc1ccc(Cl)cc1)N1CCOCC1)N1CCOCC1)Nc1ccc(Cl)cc1 | 10.5% | 9.54% | 9.37%
CC(C)COc1ccc2ccccc2c1CNCCCCCCNCc1c(OCC(C)C)ccc2ccccc12 | 86.6% | 88.5% | 27.7%
COc1ccc(CN(C)CCCOc2ccc(NC(=O)C=Cc3ccc(C(C)(C)C)cc3)cc2)cc1OC | 13.9% | 9.61% | 9.75%
CCn1c(C)cc(C=C2SC(=Nc3ccccc3)NC2=O)c1C | 6.88% | 4.18% | 2.93%
CCC(C)(C)c1ccc(N2C(N)=NC(N)=NC2(C)C)cc1 | -2.05% | -1.28% | -2.78%
CN(C)Cc1cc2c(O)c(Cc3ccccc3)ccc2o1 | 2.65% | 4.63% | 3.94%
C=CCOC(=O)N1CCC(CNCc2cccc(-c3ccc(-c4nc5cccc(C)c5[nH]4)s3)c2)C1 (stereo not drawn) | -0.28% | -0.37% | -0.89%
COc1ccc(-c2ccc(NC(=O)c3cccc(Cl)c3)c(F)c2)cc1CNC(C)C | 9.29% | 7.16% | 4.55%
COc1ccc(N2CCN(CCCCNC(=O)c3ccc(NC(=O)c4cc(C(F)(F)F)cc(C(F)(F)F)c4)cc3)CC2)cc1OC | 1.59% | 2.48% | 2.71%
COC(=O)CCCCCOc1cc(Cc2cnc(N)nc2N)cc(OC)c1OC | -0.5% | -5.95% | 0.35%

Compound | inhibition [1] | inhibition [2] | inhibition [3]
Cc1cn(CC(=O)Nc2cccc(-c3cccc(-c4nc5cc(C(F)(F)F)ccc5[nH]4)c3)c2)c(=O)[nH]c1=O | 9.16% | 8.95% | 4.55%
CCCCC1=CC2C(=O)C(C(=O)OC)=CN=C2C=C1OCc1ccccc1 (stereo not drawn) | -0.41% | -2.57% | -1.77%
NC(=O)c1cccc(CNC(=O)NC[C@H]2CN(Cc3ccc(Cl)c(Cl)c3)CCO2)c1 | 7.5% | 6.84% | 6.5%
Cc1ccc(N2C(=O)C3C(C2=O)C2(c4ccccc4)C(=O)C3(c3ccccc3)C(c3ccccc3)=C2c2ccccc2)c(C)c1 (stereo not drawn) | 6.28% | 4.9% | 3.25%
O=C(/C=C/c1cc([N+](=O)[O-])ccc1Cl)N1CCC(CCN2CCC(c3c[nH]c4ccccc34)CC2)CC1 | 2.1% | 3.61% | 0.76%
CC1(C)CCCC(=Cc2ccc(Br)cc2)C1(O)Cn1ccnc1 (stereo not drawn) | 27.9% | 20.9% | 13.5%
c1ccc2[nH]c(-c3ccc(-c4ccc(CN5CCC(N6CCCCC6)CC5)cc4)s3)nc2c1 | 0.72% | -0.81% | -1.09%
CCc1cccc(C)c1-n1nc(-c2cc(C(C)(C)C)oc2C)cc1N | 2.34% | 1.75% | 0.33%
COc1cc(C(=O)NCCCN2CCN(c3cccc(Cl)c3)CC2)ccc1-c1cc2cc(Cl)c(Cl)cc2[nH]1 | 4.57% | 4.17% | 3.53%
N#Cc1cc(C(=O)c2cc(Br)ccc2O)cn(C2CCCCC2)c1=O | 0.39% | 1.1% | 3.8%
c1cc(-c2ccc(CN3CCN(c4ccncc4)CC3)cc2)cc(-c2nc3ccccc3[nH]2)c1 | 1.81% | 3.51% | 2.1%
CN1CCC(c2cc3c(cc2Br)CCN3C(=O)Nc2ccc(-c3ccncc3)c(Cl)c2)CC1 | 0.33% | 1.09% | 0.25%
CC(=O)N(C)c1cccc(C(=O)Nc2ccc(-c3cccc(-c4nc5cc(C(F)(F)F)ccc5[nH]4)c3)cc2)c1 | 11.5% | 10.1% | 9.62%
COC(=O)c1cc(NC(=O)Nc2ccc(Cn3ncc(N4CCCNCC4)c(Cl)c3=O)cc2)cc(C(=O)OC)c1 | 0.7% | 1.45% | 1.92%
CC(C)(C)C1CCC(C(=O)c2ccc3ccccc3c2O)CC1 (stereo not drawn) | 1.28% | -0.87% | 0.57%
CCn1c(CN2CCC(C)CC2)nc2cc(NC(=O)c3cccs3)ccc21 | 9.93% | 9.8% | 12.5%
CC(CN1CCN(C)CC1)C(=O)Nc1ccc(-c2ccc(-c3nc4cc(F)ccc4[nH]3)cc2)cc1 (stereo not drawn) | 9.06% | 3.05% | 8.04%
COc1cc(OC)cc(-c2nnc(Sc3ccc(C#N)c([N+](=O)[O-])c3)n2C)c1 | 9.51% | 6.92% | 5.47%
CN(C)CC(O)C(c1ccccc1)c1ccc(Cl)cc1 (stereo not drawn) | 5.17% | 1.04% | 0.76%
NS(=O)(=O)c1cccc(-c2ccc3c(O)ncnc3c2)c1 | 4.08% | 3.82% | 5.44%
N#Cc1ccc2c(c1)CCN(CCCn1c(-c3ccc4ccccc4c3)nc3ccncc31)CC2 | 15.1% | 16.1% | 10.4%
COc1c(CCNCCCCNCCc2cc(Cl)c3ccccc3c2OC)cc(Cl)c2ccccc12 | 102% | 100% | 105%
Cc1cc(-c2ccc3c(c2)CCN(CCC2CCC(NC(=O)/C=C/c4ccc(F)cc4)CC2)CC3)on1 (stereo not drawn) | 4.44% | 2.66% | 4.41%
